According to PubChem BioAssay:
For some of these results: Results with a measured potency or affinity are listed apart. Activity calls are given as the source filed them.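 Rule for the calls, unless noted: active = primary screen active and over 50% activation in each of two duplicate runs; inactive = the rest.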

Tests used:
[1] = test system: TRPC4 beta (transient receptor potential cation channel C4), mouse; assay: TRPC4 cation channel opening, retest – cell-based, Fluo4 calcium, HEK293 TRPC4beta/mu-opioid, duplicates, 10 µM, confirmation (AID 2426;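 active = fluorescence ratio normalized to control raised more than 50% in primary screen plus both repeat runs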;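 for activation: percent rise of integrated ratio over buffer wells lacking compound which define 0%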); settings: Fluo4 calcium fluorescence, at 10 µM; hits give high values
[2] = test system: transient receptor potential cation channel C4 beta (TRPC4), mouse; assay: TRPC4 cation channel opening, second retest – cell-based, second round, Fluo4, HEK293 TRPC4beta/mu-opioid, 1 µM, confirmation (AID 2461); settings: Fluo4 calcium fluorescence, at 1 µM; hits give high values;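 for activation: 0% = wells without test compound as baseline of integrated fluorescence ratio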
[3] = test system: TRPC4 (transient receptor potential cation channel C4 beta), mouse; assay: potentiation of DAMGO EC20 TRPC4 response – cell-based, second round, Fluo-4, HEK293 TRPC4beta/mu-opioid, 1 µM, confirmation (AID 2554;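 active = primary screen hit whose fluorescence ratio, in both repeats, exceeds the weak agonist control mean by 3 SD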); settings: DAMGO EC20, Fluo-4 calcium flux, at 1 µM; hits give high values
[4] = test system: TRPC4 beta (transient receptor potential cation channel C4), mouse; assay: potentiation of DAMGO EC20 TRPC4 response – cell-based, Fluo-4, HEK293 TRPC4beta/mu-opioid, confirmation (AID 2555;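 active = primary screen hit whose calcium fluorescence ratio, in both repeats, exceeds the weak agonist control mean by 3 SD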); settings: DAMGO EC20, Fluo-4 calcium flux, at 10 µM; hits give high values
[5] = target: Short transient receptor potential channel 4 (Mus musculus) (UniProt Q9QUQ5); assay: blockers of DAMGO-evoked TRPC4 calcium flux – cell-based, Fluo4, HEK293 TRPC4beta/mu-opioid, confirmation (AID 2636;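 active = calcium signal cut by more than 3 SD below the full-agonist control yet still positive, in both repeats and the earlier primary screen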); settings: at 10 µM; hits give high values
Short transient receptor potential channel 4 (Mus musculus), sequence (Q9QUQ5 whole entry, looked up): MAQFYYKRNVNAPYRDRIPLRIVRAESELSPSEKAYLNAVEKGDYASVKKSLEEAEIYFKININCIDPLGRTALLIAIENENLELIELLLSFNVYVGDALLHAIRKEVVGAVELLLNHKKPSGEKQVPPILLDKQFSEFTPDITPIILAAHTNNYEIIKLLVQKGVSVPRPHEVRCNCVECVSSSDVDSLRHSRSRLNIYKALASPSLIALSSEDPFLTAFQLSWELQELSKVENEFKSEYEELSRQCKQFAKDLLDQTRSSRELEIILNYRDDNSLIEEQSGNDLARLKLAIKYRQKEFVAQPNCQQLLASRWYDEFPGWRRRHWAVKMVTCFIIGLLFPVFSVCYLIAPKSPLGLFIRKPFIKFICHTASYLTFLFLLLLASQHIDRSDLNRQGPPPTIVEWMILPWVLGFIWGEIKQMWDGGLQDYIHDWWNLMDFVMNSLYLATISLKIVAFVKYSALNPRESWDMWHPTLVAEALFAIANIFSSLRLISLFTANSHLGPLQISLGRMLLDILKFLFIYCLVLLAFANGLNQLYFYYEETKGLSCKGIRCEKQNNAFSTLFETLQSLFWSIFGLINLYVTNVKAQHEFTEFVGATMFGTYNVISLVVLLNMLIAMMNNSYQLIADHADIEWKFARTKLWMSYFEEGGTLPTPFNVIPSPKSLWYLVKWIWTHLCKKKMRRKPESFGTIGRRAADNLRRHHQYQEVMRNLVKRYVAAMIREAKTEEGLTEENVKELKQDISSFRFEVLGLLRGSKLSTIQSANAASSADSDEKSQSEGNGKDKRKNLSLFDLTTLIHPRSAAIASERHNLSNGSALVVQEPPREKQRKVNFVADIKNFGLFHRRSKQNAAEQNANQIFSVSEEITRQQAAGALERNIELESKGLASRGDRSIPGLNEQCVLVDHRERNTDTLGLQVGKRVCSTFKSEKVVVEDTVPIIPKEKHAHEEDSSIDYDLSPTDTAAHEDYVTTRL

[6] = target: Short transient receptor potential channel 4 (Mus musculus) (UniProt Q9QUQ5); assay: blockers of DAMGO-evoked TRPC4 calcium flux – cell-based, second round, Fluo4, HEK293 TRPC4beta/mu-opioid, 1 µM, confirmation (AID 2637;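 active = calcium signal ratio cut to more than 3 SD under the fully stimulated control mean yet still positive, in both repeats and the primary screen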); settings: at 1 µM; hits give high values
[7] = target: Short transient receptor potential channel 4 (Mus musculus) (UniProt Q9QUQ5); assay: potentiation of DAMGO-evoked TRPC4 calcium signal – cell-based, HEK293 TRPC4/mu-opioid, Fluo-4 calcium, EC20 DAMGO, dose response (AID 434941;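 active = earlier screen potentiator hit that boosts the TRPC4 ion channel at some dose, with a dose response; inactive = no potentiation, no dose response, or not a prior hit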;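 note: calcium entry triggered by an EC20 dose of DAMGO at the co-expressed mu-opioid receptor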)
[8] = target: Short transient receptor potential channel 4 (Mus musculus) (UniProt Q9QUQ5); assay: block of DAMGO-driven TRPC4 calcium entry – cell-based, HEK293 TRPC4/mu-opioid, Fluo-4 calcium, dose response (AID 434942;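 active = primary screen inhibitor hit that blocks the TRPC4 channel at some tested dose, yielding a dose curve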)
[9] = target: Short transient receptor potential channel 6 (Mus musculus) (UniProt Q61143); assay: TRPC6 blockade by TRPC4 inhibitor hits – cell-based, HEK293, membrane potential dye, duplicate, selectivity assay for TRPC4 inhibitor project, confirmation (AID 434948;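 active = active in primary screen and both duplicates, each dropping signal beyond three positive-control SD with fluorescence still positive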); settings: HEK293 TRPC6, membrane potential dye fluorescence, at 10 µM, stimulated with maximal-effect acetylcholine; hits give high values
Short transient receptor potential channel 6 (Mus musculus), sequence (Q61143 whole entry, looked up): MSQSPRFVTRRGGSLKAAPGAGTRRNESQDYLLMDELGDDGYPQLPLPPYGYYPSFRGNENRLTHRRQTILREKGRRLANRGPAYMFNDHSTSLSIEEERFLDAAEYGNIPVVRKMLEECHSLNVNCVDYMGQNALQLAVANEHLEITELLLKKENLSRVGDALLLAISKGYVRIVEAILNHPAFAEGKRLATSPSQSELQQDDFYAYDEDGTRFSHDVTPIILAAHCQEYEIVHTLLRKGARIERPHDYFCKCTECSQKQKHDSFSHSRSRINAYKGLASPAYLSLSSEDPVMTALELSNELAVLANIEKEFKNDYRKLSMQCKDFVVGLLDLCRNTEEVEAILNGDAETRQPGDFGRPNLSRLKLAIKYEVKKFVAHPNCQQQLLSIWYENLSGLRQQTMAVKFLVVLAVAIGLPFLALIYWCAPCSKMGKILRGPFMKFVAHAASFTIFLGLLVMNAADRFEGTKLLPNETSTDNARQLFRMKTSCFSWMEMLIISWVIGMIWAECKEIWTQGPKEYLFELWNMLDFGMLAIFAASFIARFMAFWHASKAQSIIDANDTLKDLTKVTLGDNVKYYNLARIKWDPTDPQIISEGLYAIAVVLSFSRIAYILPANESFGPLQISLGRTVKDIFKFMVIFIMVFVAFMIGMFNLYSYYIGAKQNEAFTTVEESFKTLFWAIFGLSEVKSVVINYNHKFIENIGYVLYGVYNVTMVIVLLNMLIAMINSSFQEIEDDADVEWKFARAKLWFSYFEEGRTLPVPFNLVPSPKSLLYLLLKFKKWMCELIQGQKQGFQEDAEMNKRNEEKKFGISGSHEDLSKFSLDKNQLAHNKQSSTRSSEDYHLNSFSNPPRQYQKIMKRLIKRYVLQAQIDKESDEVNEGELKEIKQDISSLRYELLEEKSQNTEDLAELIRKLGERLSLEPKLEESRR

[10] = target: Short transient receptor potential channel 6 (Mus musculus) (UniProt Q61143); assay: TRPC6 opening by TRPC4 activator hits – cell-based, HEK293, membrane potential dye, duplicate, selectivity assay for TRPC4 activator project, confirmation (AID 434950;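 active = membrane potential signal rise above negative control mean plus 3 SD in both duplicates, also active in the earlier TRPC4 screen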;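 for activation: 0% = buffer only wells and 100% = acetylcholine maximal-effect wells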); settings: HEK293 TRPC6, membrane potential fluorescence, at 10 µM; activation: hits give high values; outcome: activation
[11] = target: Short transient receptor potential channel 6 (Mus musculus) (UniProt Q61143); assay: positive modulators of mouse TRPC6 channel – HEK293 cells, membrane potential dye, duplicate, selectivity assay for TRPC4 potentiator project, confirmation (AID 434952;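 active = compound raising the membrane signal above positive-control mean plus 3 SD in both repeats, and a primary screen hit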); settings: HEK293 TRPC6, membrane potential dye fluorescence, at 10 µM, maximal acetylcholine added after compound; hits give high values
[12] = target: Short transient receptor potential channel 4 (Mus musculus) (UniProt Q9QUQ5); assay: calcium flux activators in TRPC4/5HT1a cells, counter-screen for TRPC4 activator project, cell-based, second counter screen, HEK293 TRPC4/5HT1a, Fluo-4 (AID 434977;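 active = calcium signal rise above buffer-control mean plus 5 SD in both duplicates, and also a hit in the primary screen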;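 for activation: plate controls were assay buffer for no effect and maximal serotonin response for full effect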); settings: Fluo-4 calcium flux, at 10 µM; hits give high values
[13] = serotonin-gated TRPC4 signal block – cell-based, second counter screen, HEK293 TRPC4/5HT1a, Fluo-4, counter-screen for TRPC4 inhibitor project, confirmation (AID 434978;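 active = primary screen active whose calcium signal fell more than 3 SD beyond the full-serotonin control mean in both duplicate plates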;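 note: serotonin given first at submaximal then at maximal dose after compound preincubation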); settings: Fluo-4 calcium flux, at 10 µM, serotonin added to trigger calcium flux; hits give high values
[14] = test system: TRPC4 (mouse), co-expressed with 5HT1a in HEK293; assay: enhancement of serotonin-evoked TRPC4 response – cell-based, second counter screen, HEK293 TRPC4/5HT1a, Fluo-4, counter-screen for TRPC4 potentiator project, confirmation (AID 434979;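 active = signal rise over 3 SD above mean of control wells given weak agonist, in both repeats and first screen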); settings: Fluo-4 calcium flux, at 10 µM, serotonin added at its EC20 dose; hits give high values
[15] = nonspecific calcium rise without TRPC4 – cell-based, HEK293 mu-opioid receptor line, counter-screen for TRPC4 activator project, confirmation (AID 449723;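 active = hit in primary screen, with calcium signal over 5 SD above buffer well mean in both duplicates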;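 note: counter screen cells carry the mu-opioid receptor alone and lack TRPC4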); settings: HEK293 mu-opioid cells, Fluo-4 calcium fluorescence, at 10 µM; hits give high values
[16] = nonspecific potentiation of DAMGO calcium response – cell-based, HEK293 mu-opioid receptor line, counter-screen for TRPC4 allosteric potentiator project, confirmation (AID 449724;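 active = calcium signal rise more than 3 SD above the low-dose agonist control mean, in both duplicate plates and the primary screen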); settings: HEK293 mu-opioid receptor cells, Fluo-4 calcium flux, at 10 µM, compound added before EC20 DAMGO stimulus; hits give high values

Measured: activation

O=C(CCC1CCCC1)c1c(O)c2ccccc2oc1=O
active: [1] 222% | [10] 25% | [12] 19.6% | [15] 51.5%
inactive: [2] | [3] | [4] | [5] | [6] | [7] | [8] | [9] | [11] | [13] | [14] | [16]

CN(CCc1nc2ccc(Cl)cc2[nH]1)Cc1nc(CC2CC2)no1
active: [1] 115% | [12] 23.4%
inactive: [2] | [3] | [4] | [5] | [6] | [7] | [8] | [9] | [10] | [11] | [13] | [14] | [15] | [16]

CCn1cc(CN2CCC(n3nccc3NC(=O)CCOc3ccccc3)CC2)cn1
active: [1] 78%
inactive: [2] | [3] | [4] | [5] | [6] | [7] | [8] | [9] | [10] | [11] | [12] | [13] | [14] | [15] | [16]

CC(=O)Nc1ccc(CN2CCCC(C(=O)c3ccc(C(F)(F)F)cc3)C2)cc1 (configuration not stated)
inactive: [3] | [4] | [5] | [6] | [7] | [8] | [9] | [11] | [13] | [14] | [15] | [16]
active: [1] 358% | [2] 86% | [10] 37.5% | [12] 40.5%

CCOC(=O)C1(CCc2ccccc2)CCN(Cc2c(O)cccc2OC)CC1
active: [1] 83% | [10] 92.5%
inactive: [2] | [3] | [4] | [5] | [6] | [7] | [8] | [9] | [11] | [12] | [13] | [14] | [15] | [16]

CCOC(=O)C1(Cc2cccc(F)c2)CCN(Cc2cnc(C)s2)CC1
active: [10] 44%
inactive: [1] | [2] | [3] | [4] | [5] | [6] | [7] | [8] | [9] | [11] | [12] | [13] | [14] | [15] | [16]

CCN(c1ccccc1)S(=O)(=O)c1ccc(C(=O)N(CCCN(C)C)c2nc3cc4c(cc3s2)OCO4)cc1
active: [1] 99%
inactive: [2] | [3] | [4] | [5] | [6] | [7] | [8] | [9] | [10] | [11] | [12] | [13] | [14] | [15] | [16]
